The campaign covered roughly 5,500 compounds. About 2,000 (36%) were called active. Roughly 18% stayed inconclusive and do not appear here. No stated cut-off is given here; in the data, active means normalized growth mostly below about 0.91 (no sharp cut-off); inconclusive means no clear call, values can overlap the other calls; inactive means mostly above about 0.92. This is one part of the list.
Test: chemical genetic growth profiling, strain panel (AID 1159580);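 further: tested at 20 µM; growth read once vehicle control cultures reached saturation at 30 °C; 1 = growth at the plate median or of vehicle wells; lower values mean less growth of the strain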
Conditions: S. cerevisiae deletion strains, growth OD

Measured: normalized growth

COc1cc(OC)c2c(=O)c(-c3ccc4c(c3)OCO4)coc2c1
inactive: locus YAL021C, strain ccr4, active compounds read low 1.01 | locus YAL026C, strain drs2, active compounds read low 0.982 | locus YAL030W, strain snc1, active compounds read low 0.977 | locus YBL061C, strain skt5, active compounds read low 0.979 | locus YBR009C, strain hhf1, active compounds read low 0.984 | locus YBR023C, strain chs3, active compounds read low 0.989 | locus YBR171W, strain sec66, active compounds read low 0.969 | locus YBR231C, strain swc5, active compounds read low 1 | locus YBR279W, strain paf1, active compounds read low 0.992 | locus YCL011C, strain gbp2, active compounds read low 0.981 | locus YCL016C, strain dcc1, active compounds read low 0.986 | locus YCL061C, strain MRC1, active compounds read low 0.996 | locus YCL069W, strain vba3, active compounds read low 0.983 | locus YCR088W, strain abp1, active compounds read low 0.979 | locus YDL005C, strain med2, active compounds read low 0.997 | locus YDL040C, strain nat1, active compounds read low 0.981 | locus YDR001C, strain nth1, active compounds read low 0.98 | locus YDR069C, strain doa4, active compounds read low 0.998 | locus YDR137W, strain rgp1, active compounds read low 1.01 | locus YDR159W, strain sac3, active compounds read low 1.01 | locus YDR195W, strain ref2 0.988 | locus YDR297W, strain sur2, active compounds read low 0.989 | locus YDR334W, strain swr1, active compounds read low 0.991 | locus YDR335W, strain msn5, active compounds read low 1 | locus YDR392W, strain spt3, active compounds read low 0.802 | locus YEL003W, strain gim4, active compounds read low 0.992 | locus YEL037C, strain rad23, active compounds read low 0.993 | locus YEL061C, strain CIN8 (second series), active compounds read low 0.986 | locus YER015W, strain faa2, active compounds read low 1 | locus YER016W, strain bim1, active compounds read low 0.987 | locus YER111C, strain swi4, active compounds read low 1.01 | locus YER155C, strain BEM2 (second series), active compounds read low 0.942 | locus YFR010W, strain ubp6, active compounds read low 1 | locus YGL167C, strain pmr1, active compounds read low 0.984 | locus YGL173C, strain kem1, active compounds read low 0.985 | locus YGL227W, strain vid30, active compounds read low 0.978 | locus YGL240W, strain doc1, active compounds read low 1.02 | locus YGL253W, strain hxk2, active compounds read low 0.977 | locus YHR013C, strain ard1, active compounds read low 0.971 | locus YHR027C, strain rpn1, active compounds read low 1 | locus YHR030C, strain SLT2, active compounds read low 1.05 | locus YHR079C, strain IRE1, active compounds read low 1.05 | locus YHR142W, strain chs7, active compounds read low 0.931 | locus YJL092W, strain hpr5, active compounds read low 0.978 | locus YJL095W, strain BCK1 (second series), active compounds read low 0.984 | locus YJL095W, strain BCK1, active compounds read low 1.03 | locus YJL115W, strain asf1, active compounds read low 0.992 | locus YJL129C, strain trk1, active compounds read low 0.918 | locus YJL154C, strain vps35, active compounds read low 0.991 | locus YJL164C, strain tpk1, active compounds read low 0.98 | locus YJL166W, strain qcr8, active compounds read low 0.99 | locus YJL187C, strain SWE1, active compounds read low 0.996 | locus YJR066W, strain TOR1, active compounds read low 0.99 | locus YKL160W, strain elf1, active compounds read low 0.991 | locus YKR026C, strain gcn3, active compounds read low 0.98 | locus YKR091W, strain srl3, active compounds read low 0.986 | locus YLL001W, strain dnm1, active compounds read low 0.977 | locus YLL026W, active compounds read low 0.985 | locus YLL041C, strain sdh2, active compounds read low 0.99 | locus YLR027C, strain aat2, active compounds read low 0.979 | locus YLR113W, strain HOG1, active compounds read low 1.08 | locus YLR221C, strain rsa3, active compounds read low 0.961 | locus YLR258W, strain gsy2, active compounds read low 0.976 | locus YLR262C, strain YPT6 (second series), active compounds read low 1.04 | locus YLR320W, strain mms22, active compounds read low 0.964 | locus YLR342W, strain FKS1, active compounds read low 0.983 | locus YLR357W, strain rsc2, active compounds read low 0.987 | locus YLR370C, strain arc18, active compounds read low 0.99 | locus YLR384C, strain iki3, active compounds read low 0.99 | locus YML120C, strain ndi1, active compounds read low 0.967 | locus YMR058W, strain fet3, active compounds read low 0.983 | locus YMR125W, strain sto1, active compounds read low 0.989 | locus YMR129W, active compounds read low 0.981 | locus YMR205C, strain PFK2, active compounds read low 0.962 | locus YMR231W, strain pep5, active compounds read low 0.987 | locus YNL071W, strain lat1, active compounds read low 0.954 | locus YNL183C, strain NPR1, active compounds read low 0.984 | locus YNL209W, strain ssb2, active compounds read low 0.985 | locus YNL248C, strain rpa49, active compounds read low 1.02 | locus YNL322C, strain KRE1 (second series), active compounds read low 0.983 | locus YNR049C, strain mso1, active compounds read low 0.995 | locus YOR001W, strain rrp6, active compounds read low 0.994 | locus YOR070C, strain gyp1, active compounds read low 0.999 | locus YOR080W, strain dia2, active compounds read low 1 | locus YOR083W, strain WHI5, active compounds read low 0.98 | locus YOR106W, strain vam3, active compounds read low 0.986 | locus YOR231W, strain MKK1, active compounds read low 1.07 | locus YOR265W, strain rbl2, active compounds read low 0.99 | locus YOR270C, strain vph1, active compounds read low 0.922 | locus YOR290C, strain snf2, active compounds read low 0.957 | locus YPL051W, strain arl3, active compounds read low 1.01 | locus YPL078C, strain atp4, active compounds read low 0.983 | locus YPL106C, strain sse1, active compounds read low 0.987 | locus YPL240C, strain hsp82, active compounds read low 0.984 | locus YPL256C, strain CLN2, active compounds read low 1.05

From PubChem BioAssay AID1159580 (chemical genetic matrix, 2015)
